Source: PubChem BioAssay
Only some compounds are listed: those with a hit (about 21% of all), similar ones and a draw of the others.
HCV inh – inhibitors of hepatitis C virus infection; hit rate 3.4% among 340,000; Potency, µM (titrated, usually from 41.8 µM), for inactives: at the top dose activity change, negative = inhibition, most hits filed as inhibitors; Huh7.5.1 HCVcc-Cre infection, luciferase reporter, 44 h; note: potency is the fitted concentration of half-maximal effect; % is set by controls: 0 for no effect and ±100 for the full control effect
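1,000 cells/well; 4 h culture; + compound; + HCVcc-Cre (~0.5 moi); 44 h; luciferase substrate, RT 15 min; read 15 sec.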
Shiga inhibitor – blocks Shiga toxin action in Vero cells; hit rate 9.2% among 290,000; inhibition, % at 38.7 µM; Vero cells, Shiga toxin protein synthesis inhibition reporter; in the data active = inhibition mostly above about 28%, no sharp cut-off; inactive = mostly below about 43%; note: 0% is about no effect
HCMV antiviral – human cytomegalovirus inhibition; HFF cells, HCMV-luciferase reporter, 72 h; active compounds read low; activity change, negative = inhibition, % at 57.5 µM; hit rate 4.5% among 410,000; in the data active = activity change below about -60%; inconclusive = no clear call, values can overlap the other calls; inactive = above about -39%; note: % is set by controls: 0 for no effect and ±100 for the full control effect
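HFF cells seeded 16 h at 37C, treated with compounds, infected with luciferase-reporter HCMV at MOI 1 PFU/cell; luciferase read at 72 h post infection, normalized to buffer-only and Salinomycin controls.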
Pf growth 48h – inhibits P. falciparum growth in the first generation, 48 h. AID 504832. P. falciparum luciferase growth in erythrocytes, 48 h. hit rate 5.9% among 310,000. Potency, µM (doses to about 28.7 µM), without a hit: at the top dose activity change, negative = inhibition, usual class: inhibitors; note: potency is the fitted concentration of half-maximal effect; % is set by controls: 0 for no effect and ±100 for the full control effect
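Parasite viability was followed by luminescence of a genomically integrated firefly luciferase. Cultures held 0.1% parasitemia at 2% hematocrit (final), incubated under 5% CO2 at 37 C.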
Pf growth 96h – P. falciparum growth inhibition at 96 hour, primary screen for plastid delayed-death inhibitors; P. falciparum luciferase reporter growth, 96 h; Potency, µM (titrated, usually from 28.7 µM), for inactives: at the highest dose activity change, negative = inhibition, usual class: inhibitors; hit rate 6.9% among 320,000; AID 504834; note: potency is the fitted concentration of half-maximal effect; % is set by controls: 0 for no effect and ±100 for the full control effect
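Two parasite generations (96 h, 37 C, 5% CO2) of compound exposure in infected erythrocytes (0.05% parasitemia, 2% hematocrit). Luciferase-reporter P. falciparum; decreased luminescence indicates inhibited growth, aimed at apicoplast-acting delayed death.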
CHX counter – counter-screen for Shiga toxin inhibitors: cycloheximide protein synthesis inhibition | hit rate 12% among 300,000 | cell reporter, cycloheximide protein synthesis inhibition counterscreen | max response, %; in the data active = max response mostly above about 13%, no sharp cut-off; inactive = mostly below about 14%; note: read at 38.3 µM for the half of the compounds with a filed dose; 0% is about no effect
Numbers without * were called inactive; u = inconclusive; x = no result given; + = active, no number. Unless noted, calls come from the whole dose curve; as a rule, active = well fitted inhibition curve with a large enough effect; inconclusive = small, poorly fitted or top-dose-only effect, or another doubt; inactive = no such curve, though single readings can be large or run the other way.

SMILES	HCV inh	Shiga inhibitor	HCMV antiviral	Pf growth 48h	Pf growth 96h	CHX counter
CCCCc1c(-c2ccccc2OC)ncn1CCc1ccccc1	x	x	-32.7	x	x	x
CCCn1c(N)c(N(CCOC)C(=O)/C=C/c2ccc(C(=O)OC)cc2)c(=O)[nH]c1=O	6.1%	-1.1	-4.9	2.3%	u	5.3
CCCOC(=O)c1ccc(NC(=O)C(CC)CC)cc1	-10.9%	70.2*	2.2	88.8%	1.5%	40.5*
O=C(Nc1ccccc1)OCCCCCOC(=O)Nc1ccccc1	u	x	1.5	7.8%	0.0%	-3.6
O=C(Nc1ccc(Cl)cc1)ON=C1CCCC1	0.9%	56.3*	-12.3	11.7µM*	u	40.3*
CCc1cc2c(=O)n(Cc3ccco3)c(SCC(=O)NC3CCS(=O)(=O)C3)nc2s1 (stereo not given)	-18.7%	-11.7	8.1	u	u	15.9
COc1ccccc1NC(=O)CCN1CCCCC1	x	x	46.8	x	x	x
CCc1cc2c(CN3CCN(CCO)CC3)cc(=O)oc2cc1O	-11.3%	19.7	13.8	13.1µM*	u	2.2
Cc1cccc(C)c1NC(=O)CN1C(=O)S/C(=C\c2cccn2-c2cccc(C(=O)O)c2)C1=O	1.7%	-15.3	-73.1*	24.3%	70.1%	-2.8
C=C[C@@]1(C)CC(=O)[C@]2(O)[C@@]3(C)[C@H](O)CCC(C)(C)[C@@H]3[C@H](O)[C@H](OC(C)=O)[C@@]2(C)O1	x	-7.2	x	x	x	-1.3
COc1cccc(Cn2c(SCC(=O)N(C)c3ccccc3)nc3ccccc32)c1	x	x	-60.2*	x	x	x
CCOc1ccc(NC(=O)CSc2ccc3nnc(-c4ccccn4)n3n2)cc1	17.5%	-8.5	-17.6	u	u	-2.3
COc1ccc(/C=C/C(=O)NCC(=O)N/N=C(/C)c2ccco2)cc1	-8.4%	-5.5	-10.5	9.5%	-7.8%	-0.8
COc1cc(OC)c2nc(C)c3c(c2c1)N(c1ccc(O)cc1)CC3	u	-2.0	-102.8*	u	13.1µM*	1.3
COc1ccc(Cl)cc1-c1nc(-c2ccc(Br)o2)no1	16.1%	-4.3	75.1	x	28.6%	0.7
Cc1ccc(-c2cc(C(=O)NC3CCCCC3)no2)cc1	7.6%	16.9	-23.0	69.8%	45.7%	20.0*
CCCC(O)(c1ccc(OC)cc1)C(CN1CCOCC1)c1ccc(Cl)cc1 (stereo not given)	-10.4%	1.2	16.3	u	-13.0%	-4.4
COc1ccc(S(=O)(=O)Nc2cc(SCC(=O)O)c(O)c3ccccc23)cc1	u	-8.5	u	4.15µM*	u	1.5
O=C1CCCC/C1=C/Nc1ccc(C(=O)O)cc1	-13.3%	41.8	40.3	x	41.0%	29.7*
Cc1ccc(C)n1-c1ccc(C(=O)Nc2ccccc2)cc1	9.0%	98.2*	31.5	u	u	33.6*
CCC(C)c1ccc(OCc2ccc(C(=O)O)o2)cc1 (stereo not given)	19.7%	105.3*	127.3	324.5%	-9.0%	70.5*
O=C(COc1ccccc1)Nc1ccc(Cl)cc1C(=O)c1ccccc1	-6.2%	-3.4	-23.5	-15.7%	-4.2%	5.1
CCOC(=O)Cc1csc(NC(=O)c2cc(C)cc(C)c2)n1	-14.3%	18.9	-4.6	4.8%	u	-1.8
Cc1nc([N+](=O)[O-])c(N2CCN(Cc3ccccc3)CC2)n1Cc1ccccc1	-7.0%	-13.1	-2.6	x	16.5µM*	-4.9
Cc1ccc(S(=O)(=O)NCc2ccccc2)cc1C(=O)NC1CCC(C)CC1 (stereo not given)	-21.2%	54.6*	-9.4	-2.1%	33.2%	11.9*
SMILES	HCV inh	Shiga inhibitor	HCMV antiviral	Pf growth 48h	Pf growth 96h	CHX counter
CCOC(=O)c1c(N)sc2c(NC(C)=O)cccc12	17.8µM*	2.9	-17.0	u	28.3%	13.9
O=C(COc1ccccc1)Nc1ccc(NC(=O)c2ccco2)cc1	7.0%	17.0	-7.2	-29.0%	82.4%	9.6
O=C(Cn1c(-c2cccs2)cc2ccccc21)N1CCN(c2ccccc2F)CC1	x	x	14.0	x	x	x
Cc1cc(NCCCn2ccnc2)n2nc(-c3ccc(Cl)cc3)cc2n1	-10.9%	57.1	-27.5	2.62µM*	20.0%	20.2*
COC(=O)c1ccc(OCC(O)Cn2nnc3ccccc32)cc1 (stereo not given)	u	52.4	74.4	59.3%	u	18.7
Cc1ccc(-n2c(=O)cc(NCc3cccnc3)[nH]c2=O)cc1	17.3%	11.8	-13.6	3.7%	1.85µM*	-1.1
O=C(Nc1ccc(F)c([N+](=O)[O-])c1)C(=O)c1c(O)[nH]c2ccccc12	4.4%	-5.7	40.1	26.2%	40.3%	7.5
O=C(NCCc1ccccc1)C(c1cccs1)N(C(=O)CCl)c1ccc(Cl)cc1 (stereo not given)	u	-18.9	-99.5*	u	u	-4.2
CC(=O)c1c(C)[nH]c(C(=O)NC2=NCCS2)c1C	18.6%	30.4*	203.4	42.4%	19.7%	16.7*
CCOC(=O)COc1ccccc1/C=C\[N+](=O)[O-]	u	-19.6	x	14.7µM*	107.3%	-10.7
O=[N+]([O-])c1cc(S(=O)(=O)N2CCCC2)ccc1NCCc1ccccc1	14.8%	-12.9	-29.1	-18.7%	u	-5.0
CCOc1ccc(C(=O)NCC(=O)NCC(c2ccco2)N2CCCCC2)cc1OCC (stereo not given)	-2.5%	x	-16.9	u	-17.8%	x
COC1OC2COC(c3ccccc3)OC2C(O)C1NC(C)=O (stereo not given)	-0.4%	x	9.2	x	x	x
CC(C)Cc1[nH]c(=O)c(C#N)c2c1COC(C)(C)C2	-1.3%	-14.0	-16.9	-16.2%	x	-1.3
c1coc(CNc2nc(N3CCCCC3)nc3ccccc23)c1	u	-6.8	u	6.57µM*	x	-0.5
CCN(CC)c1ccc(NC(=S)NC(=O)c2cccs2)cc1	12.6µM*	87.6*	-100.9*	u	u	46.2*
Cc1ccc(C)c(NCC(O)c2ccccc2)c1 (stereo not given)	-1.8%	13.9	13.8	-9.2%	3.4%	-1.1
Cc1c(Cl)cccc1Nc1nn2c(=O)c3ccc(C(=O)NCCC4=CCCCC4)cc3nc2s1	x	x	-35.4	x	x	x
Cc1ccc(C(=O)COc2nc(C)nc3ccccc23)cc1	9.4%	79.8*	-1.3	231.6%	48.8%	24.1*
Cc1ccc(CNC(=O)CN2NS(=O)(=O)c3ccccc3C2=O)cc1	x	x	-12.9	x	x	x
Cc1c(C(=O)NC2CCCc3ccccc32)oc2ccc(S(=O)(=O)N3CCCC3)cc12 (stereo not given)	u	-9.4	14.7	u	x	-1.6
Cc1ccc(-c2nnc(Nc3ccc(O)cc3)c3ccccc23)cc1S(=O)(=O)N1CCOCC1	x	x	-88.3*	x	x	x
CCOc1cc(/C=N/NC(=O)c2cc(C)n(-c3ccc(F)cc3)c2C)ccc1O	u	87.3*	-11.0	0.0%	-27.0%	22.4*
COc1cc(C=O)ccc1OCCCOc1ccc([N+](=O)[O-])cc1	u	9.7	u	1.5%	1.9%	-1.9
CC(C)c1ccc(C2c3[nH]c4ccccc4c3C[C@H]3C(=O)N(c4ccccc4C(=O)N4CCC[C@H]4C(=O)O)C(=O)N23)cc1 (stereo not given in full)	4.2%	13.8	-21.6	6.57µM*	u	8.5
